Data reported in PubChem BioAssay AID1159580 (chemical genetic matrix, 2015).
Screen size: about 5,500 compounds; about 2,000 (36%) were called active. Inconclusive results (about 18%) are left out. Rule as the data show it: active = normalized growth mostly below about 0.91 (no sharp cut-off); inconclusive = no clear call, values can overlap the other calls; inactive = mostly above about 0.92. The list shows a part of the results.

Assay: chemical genetic growth profiling, strain panel (AID 1159580);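 also: tested at 20 µM; growth read once vehicle control cultures reached saturation at 30 °C; 1 = growth at the plate median or of vehicle wells; lower values mean less growth of the strain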
Details: growth OD

Measured: normalized growth

CS(=O)(=O)c1ccc([C@@H](O)[C@@H](CO)NC(=O)C(Cl)Cl)cc1
inactive: S. cerevisiae deletion strains, locus YKL009W, strain mrt4, active compounds read low 0.977 | S. cerevisiae deletion strains, locus YKL068W, active compounds read low 0.978 | S. cerevisiae deletion strains, locus YKL085W, strain MDH1 (second series), active compounds read low 0.988 | S. cerevisiae deletion strains, locus YKL085W, strain MDH1, active compounds read low 0.988 | S. cerevisiae deletion strains, locus YKL160W, strain elf1, active compounds read low 1.02 | S. cerevisiae deletion strains, locus YKL190W, strain CNB1, active compounds read low 0.991 | S. cerevisiae deletion strains, locus YKR001C, strain vps1, active compounds read low 0.99 | S. cerevisiae deletion strains, locus YKR026C, strain gcn3, active compounds read low 1.03 | S. cerevisiae deletion strains, locus YKR091W, strain srl3, active compounds read low 1.01 | S. cerevisiae deletion strains, locus YLL001W, strain dnm1, active compounds read low 1 | S. cerevisiae deletion strains, locus YLL026W, active compounds read low 1.02 | S. cerevisiae deletion strains, locus YLL041C, strain sdh2, active compounds read low 1.02 | S. cerevisiae deletion strains, locus YLR027C, strain aat2, active compounds read low 1.01 | S. cerevisiae deletion strains, locus YLR039C, strain RIC1, active compounds read low 0.947 | S. cerevisiae deletion strains, locus YLR058C, strain SHM2, active compounds read low 0.965 | S. cerevisiae deletion strains, locus YLR102C, strain apc9, active compounds read low 0.978 | S. cerevisiae deletion strains, locus YLR113W, strain HOG1, active compounds read low 0.998 | S. cerevisiae deletion strains, locus YLR221C, strain rsa3, active compounds read low 1.01 | S. cerevisiae deletion strains, locus YLR258W, strain gsy2, active compounds read low 1.02 | S. cerevisiae deletion strains, locus YLR262C, strain YPT6 (second series), active compounds read low 1.03 | S. cerevisiae deletion strains, locus YLR262C, strain YPT6, active compounds read low 0.849 | S. cerevisiae deletion strains, locus YLR268W, strain sec22, active compounds read low 0.983 | S. cerevisiae deletion strains, locus YLR320W, strain mms22, active compounds read low 0.991 | S. cerevisiae deletion strains, locus YLR330W, strain CHS5, active compounds read low 0.982 | S. cerevisiae deletion strains, locus YLR342W, strain FKS1 (second series), active compounds read low 1.01 | S. cerevisiae deletion strains, locus YLR342W, strain FKS1, active compounds read low 1.01 | S. cerevisiae deletion strains, locus YLR357W, strain rsc2, active compounds read low 1 | S. cerevisiae deletion strains, locus YLR370C, strain arc18, active compounds read low 1.03 | S. cerevisiae deletion strains, locus YLR371W, strain rom2, active compounds read low 0.993 | S. cerevisiae deletion strains, locus YLR384C, strain iki3, active compounds read low 1.02 | S. cerevisiae deletion strains, locus YLR418C, strain cdc73, active compounds read low 0.98 | S. cerevisiae deletion strains, locus YML016C, strain PPZ1, active compounds read low 0.981 | S. cerevisiae deletion strains, locus YML032C, strain rad52, active compounds read low 1 | S. cerevisiae deletion strains, locus YML120C, strain ndi1, active compounds read low 1.05 | S. cerevisiae deletion strains, locus YML124C, strain tub3, active compounds read low 0.993 | S. cerevisiae deletion strains, locus YMR058W, strain fet3, active compounds read low 1.03 | S. cerevisiae deletion strains, locus YMR078C, strain ctf18, active compounds read low 0.975 | S. cerevisiae deletion strains, locus YMR125W, strain sto1, active compounds read low 1.04 | S. cerevisiae deletion strains, locus YMR129W, active compounds read low 1.02 | S. cerevisiae deletion strains, locus YMR205C, strain PFK2, active compounds read low 1.01 | S. cerevisiae deletion strains, locus YMR223W, strain ubp8, active compounds read low 1.02 | S. cerevisiae deletion strains, locus YMR231W, strain pep5, active compounds read low 1.03 | S. cerevisiae deletion strains, locus YMR263W, strain SAP30, active compounds read low 0.984 | S. cerevisiae deletion strains, locus YMR307W, strain GAS1, active compounds read low 1.06 | S. cerevisiae deletion strains, locus YNL067W, strain RPL9B, active compounds read low 0.973 | S. cerevisiae deletion strains, locus YNL071W, strain lat1, active compounds read low 1.03 | S. cerevisiae deletion strains, locus YNL128W, strain TEP1, active compounds read low 0.975 | S. cerevisiae deletion strains, locus YNL153C, strain GIM3, active compounds read low 0.981 | S. cerevisiae deletion strains, locus YNL183C, strain NPR1, active compounds read low 0.959 | S. cerevisiae deletion strains, locus YNL209W, strain ssb2, active compounds read low 1.04 | S. cerevisiae deletion strains, locus YNL233W, strain BNI4, active compounds read low 0.99 | S. cerevisiae deletion strains, locus YNL248C, strain rpa49, active compounds read low 1.07 | S. cerevisiae deletion strains, locus YNL250W, strain rad50, active compounds read low 0.981 | S. cerevisiae deletion strains, locus YNL271C, strain bni1, active compounds read low 0.995 | S. cerevisiae deletion strains, locus YNL298W, strain CLA4, active compounds read low 0.988 | S. cerevisiae deletion strains, locus YNL307C, strain MCK1, active compounds read low 0.985 | S. cerevisiae deletion strains, locus YNL322C, strain KRE1 (second series), active compounds read low 1.02 | S. cerevisiae deletion strains, locus YNL322C, strain KRE1, active compounds read low 0.983 | S. cerevisiae deletion strains, locus YNR049C, strain mso1, active compounds read low 1 | S. cerevisiae deletion strains, locus YNR052C, strain pop2, active compounds read low 0.993 | S. cerevisiae deletion strains, locus YOL006C, strain TOP1, active compounds read low 0.889 | S. cerevisiae deletion strains, locus YOL012C, strain htz1 1.83 | S. cerevisiae deletion strains, locus YOL147C, strain pex11, active compounds read low 0.99 | S. cerevisiae deletion strains, locus YOR001W, strain rrp6, active compounds read low 1.03 | S. cerevisiae deletion strains, locus YOR061W, strain CKA2, active compounds read low 0.944 | S. cerevisiae deletion strains, locus YOR069W, strain VPS5, active compounds read low 0.991 | S. cerevisiae deletion strains, locus YOR070C, strain gyp1, active compounds read low 1.03 | S. cerevisiae deletion strains, locus YOR080W, strain dia2, active compounds read low 1.02 | S. cerevisiae deletion strains, locus YOR083W, strain WHI5, active compounds read low 0.98 | S. cerevisiae deletion strains, locus YOR106W, strain vam3, active compounds read low 1.05 | S. cerevisiae deletion strains, locus YOR136W, strain idh2, active compounds read low 0.992 | S. cerevisiae deletion strains, locus YOR144C, strain elg1, active compounds read low 0.983 | S. cerevisiae deletion strains, locus YOR184W, strain ser1, active compounds read low 1.03 | S. cerevisiae deletion strains, locus YOR231W, strain MKK1, active compounds read low 0.967 | S. cerevisiae deletion strains, locus YOR265W, strain rbl2, active compounds read low 1.03 | S. cerevisiae deletion strains, locus YOR270C, strain vph1, active compounds read low 1.12 | S. cerevisiae deletion strains, locus YOR290C, strain snf2, active compounds read low 1.04 | S. cerevisiae deletion strains, locus YOR316C, strain cot1, active compounds read low 0.975 | S. cerevisiae deletion strains, locus YPL051W, strain arl3, active compounds read low 1.02 | S. cerevisiae deletion strains, locus YPL055C, strain LGE1, active compounds read low 0.984 | S. cerevisiae deletion strains, locus YPL078C, strain atp4, active compounds read low 1.04 | S. cerevisiae deletion strains, locus YPL106C, strain sse1, active compounds read low 1.01 | S. cerevisiae deletion strains, locus YPL240C, strain hsp82, active compounds read low 1.02 | S. cerevisiae deletion strains, locus YPL241C, strain CIN2, active compounds read low 0.968 | S. cerevisiae deletion strains, locus YPL256C, strain CLN2, active compounds read low 0.995 | S. cerevisiae deletion strains, locus YPR119W, strain clb2, active compounds read low 1 | S. cerevisiae deletion strains, locus YPR141C, strain kar3, active compounds read low 0.971 | S. cerevisiae deletion strains, locus YPR163C, strain tif3, active compounds read low 1 | S. cerevisiae deletion strains, locus YPR167C, strain met16, active compounds read low 0.975 | S. cerevisiae deletion strains, strain wtn01, active compounds read low 0.984 | S. cerevisiae strains, strain wild type, active compounds read low 0.963
